Over roughly 68,000 sequences, “fluorescence intensity (a.u.)” has its median near 9,100; the highest 2% begin near 16,000. This is one part of a sample in which the highest values are shown more often than they occur.

OsWRKY34, sequence (Q0JBA9 entry or part of it): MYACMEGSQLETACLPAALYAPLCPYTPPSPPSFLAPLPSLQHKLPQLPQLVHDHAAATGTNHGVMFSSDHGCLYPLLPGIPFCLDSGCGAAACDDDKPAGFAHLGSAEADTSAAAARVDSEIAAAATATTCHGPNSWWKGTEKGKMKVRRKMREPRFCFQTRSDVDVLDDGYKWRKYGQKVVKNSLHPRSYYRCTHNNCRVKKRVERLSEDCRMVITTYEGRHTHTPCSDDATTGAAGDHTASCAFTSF

This assay concerns the target OsWRKY34 (Oryza sativa, UniProt Q0JBA9 1-250). In words: protein-binding microarray (RPBM); PBS, 2% BSA, 51.3 ng/ul salmon testes DNA, 50 uM zinc acetate, 200 nM TF, 25 C, 1 h; high values mean tight binding. To be noted: protein: recombinant; tags: N-terminal polyhistidine and DsRed monomer fusion (pET32a); label: CyDye5-dUTP incorporated in the synthesized complementary strand; 3' TTTTT single-stranded linker to array surface; dsDNA, one strand shown. In outline: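 For the binding signal, per-feature fluorescence intensity was read in arbitrary units on an Axon 4000B scanner. Before scanning, a 2% BSA-blocked custom Agilent array made double-stranded with Cy5-dUTP was washed after 1 h at 25 °C with 200 nM protein and 50 µM zinc acetate. The proteins were Ni–NTA-purified transcription factors with N-terminal polyhistidine and DsRed fusions, expressed in E. coli BL21-CodonPlus.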
Consider “TTTTTGTTTTTTAATTGTGGAGTTTGGGAGGAGGAGGGGACGGAGTCACCTAGTGCAG”, for which the binding signal is 9870 fluorescence intensity (a.u.).

Consider “CCTATTTTTGATGTTCCGGATTTTTTCTTTGCGGCCAAAACGGAGTCACCTAGTGCAG”, for which the binding signal is 11700 fluorescence intensity (a.u.).

With “ACCAAACCCACGGCCTGGCCCACTGTCAGTACTAAGATAGCGGAGTCACCTAGTGCAG”, the binding signal is 9120 fluorescence intensity (a.u.).

With “CATGTGTTTGATTTCCTGTTTATATTTTGTTCAGAGTTTCCGGAGTCACCTAGTGCAG”, the binding signal was 11700 fluorescence intensity (a.u.).

Regarding “GAATGTTGATGCTGTTGATGCATGCACCTGCCGAAGGCCGCGGAGTCACCTAGTGCAG”, the binding signal was 9170 fluorescence intensity (a.u.).

With “GAGGAGAGGCGGGGTGAGACGGGACGGGAGGGTGGCGATGCGGAGTCACCTAGTGCAG”, the binding signal was 9530 fluorescence intensity (a.u.).

As for “TATATATATATATATATATATATATATATATAAGGTTTGACGGAGTCACCTAGTGCAG”, the binding signal was 17300 fluorescence intensity (a.u.).

With “GTGGGGCGGTGGCTGCTGCATTGCATTGGGCGGGAGAGATCGGAGTCACCTAGTGCAG”, the binding signal was 17200 fluorescence intensity (a.u.).

For the sequence “TATGGACTGTTTTGTTTTGTTCCCCTAGCTAGAATTATTCCGGAGTCACCTAGTGCAG”, the binding signal is 9880 fluorescence intensity (a.u.).

On to “CTGCCGAAGCAACGGATCTGAATCTACGTACCGAGCTTGTCGGAGTCACCTAGTGCAG”, for which the binding signal was 64600 fluorescence intensity (a.u.).

Take “CCCGTTCTAATTCAGTTTCTCCCTTTCTTACCGCATGTACCGGAGTCACCTAGTGCAG”: the binding signal was 8490 fluorescence intensity (a.u.).

Take “GAATTCTTGTGTTCCAAGCATTTCGATTTGCTCCTCTCTTCGGAGTCACCTAGTGCAG”: the binding signal was 9020 fluorescence intensity (a.u.).

For the sequence “CAATTTCCATGGTTTTCTTAGCATTCTCGTCTCTAGTATTCGGAGTCACCTAGTGCAG”, the binding signal is 9610 fluorescence intensity (a.u.).

For “ATGGATCATGGATGGCTCCCGTTGTCATTGTCGCGTCGTCCGGAGTCACCTAGTGCAG”, the binding signal is 9810 fluorescence intensity (a.u.).

For “TCTTTGCAGGTCACTTCCGGGTGCTTCACATTCCGGTTAACGGAGTCACCTAGTGCAG”, the binding signal was 8890 fluorescence intensity (a.u.).

Regarding “TGGCTCCGCCACGTCCTCGTCGCCTGGAACTCGCTCGTCTCGGAGTCACCTAGTGCAG”, the binding signal is 8680 fluorescence intensity (a.u.).

As for “ATTCAAATTTGTCAAACATTGTTTTCTTCTCTTTCATATCCGGAGTCACCTAGTGCAG”, the binding signal was 8650 fluorescence intensity (a.u.).

For the sequence “CTCCGGGGAATATCTATGGGTCTTGTGGGTGTAGGGAGGACGGAGTCACCTAGTGCAG”, the binding signal was 8770 fluorescence intensity (a.u.).

Turning to “GTACTCCTGGTCCGCATCCACCGTCCATCCGCGTACCGCACGGAGTCACCTAGTGCAG”, the binding signal was 11000 fluorescence intensity (a.u.).

Take “AAATTTATTGTTTGGCTGGAAGACGTGGGGTTTTAAGAGGCGGAGTCACCTAGTGCAG”: the binding signal was 8370 fluorescence intensity (a.u.).

Take “ATGCCATTTTTCCCGTTTGTTGCAATTGCAAAACATTTTTCGGAGTCACCTAGTGCAG”: the binding signal was 8580 fluorescence intensity (a.u.).

On to “GCAGACAACTCCGTCGCTGTTACTTCCTCTATGCCAAAACCGGAGTCACCTAGTGCAG”, for which the binding signal was 9350 fluorescence intensity (a.u.).

Turning to “TGCCGTGGGATGGGGTTGCGGGAGGAGGAGGGTGCTACTACGGAGTCACCTAGTGCAG”, the binding signal is 17000 fluorescence intensity (a.u.).

As to “GTTCTCACACTTCAGATTGTTATGTTTGGCTATGCTGTCTCGGAGTCACCTAGTGCAG”, the binding signal is 9600 fluorescence intensity (a.u.).

Regarding “TGGTGTTGTTGGTGTCGTCTTGTTCTTGTTTGTGTTTTCTCGGAGTCACCTAGTGCAG”, the binding signal is 15900 fluorescence intensity (a.u.).

On to “CTGTTACTTCACAGTTATTTTTGTTGGGTGGGGACGTGGGCGGAGTCACCTAGTGCAG”, for which the binding signal was 12600 fluorescence intensity (a.u.).

For the sequence “GGGATATATCCTTTGACCGGTCAAACCTCGCGACTTCTTCCGGAGTCACCTAGTGCAG”, the binding signal was 18800 fluorescence intensity (a.u.).

“CTTATTTAGTTGGGGAAAATTTTTGGGTTTGTTTGTCACACGGAGTCACCTAGTGCAG”: the binding signal was 11600 fluorescence intensity (a.u.).

Regarding “CTCACTTGACCGTGAACAGCACTCACTTGATTTGTACTTTCGGAGTCACCTAGTGCAG”, the binding signal is 10000 fluorescence intensity (a.u.).

For “TCTCTCTCCTTTTGTTGCTTCCATTTCTCGTTCTTGCACGCGGAGTCACCTAGTGCAG”, the binding signal is 10500 fluorescence intensity (a.u.).

For the sequence “CCGGGTTCCTGTTTTTTCAACGCATGCACACTTTAATCTACGGAGTCACCTAGTGCAG”, the binding signal is 9290 fluorescence intensity (a.u.).

As to “GGCACGGTTTGAACGCATTACCCATTCCCCGTTTGACTTCCGGAGTCACCTAGTGCAG”, the binding signal is 12800 fluorescence intensity (a.u.).

Take “TTTTCAGCGTGTGCATCACATGGTCCGTATCTTTAATACTCGGAGTCACCTAGTGCAG”: the binding signal was 8520 fluorescence intensity (a.u.).

“TCCTGTCGTATGTCTTCACCACCACACAAACAATGCTTCTCGGAGTCACCTAGTGCAG”: the binding signal was 9550 fluorescence intensity (a.u.).

On to “ACTCCACTTAGGCTGCATTCGTTCTAGATACATTGAGTTACGGAGTCACCTAGTGCAG”, for which the binding signal is 9970 fluorescence intensity (a.u.).

For the sequence “GCCTTTGTCGGTCATGTTCCCATCGCTTTAGTTCTTCTCACGGAGTCACCTAGTGCAG”, the binding signal was 15000 fluorescence intensity (a.u.).

For “GTGATAGAAAAGTTGTGTGTGTATGAAATGTTTGATGCGACGGAGTCACCTAGTGCAG”, the binding signal was 8750 fluorescence intensity (a.u.).

“ATACTGAGAAAGTGCCAAGTTTTTGTCTGCTTCATGTAACCGGAGTCACCTAGTGCAG”: the binding signal was 8110 fluorescence intensity (a.u.).

Regarding “GACCTCGCCGTCGCCGTCGCCGCCGCCGCCGCCGCCATGGCGGAGTCACCTAGTGCAG”, the binding signal is 9900 fluorescence intensity (a.u.).

Take “CATTGTTCCTCACAGGATCAGGGGTGGAGAGTGAAGAGAGCGGAGTCACCTAGTGCAG”: the binding signal was 8070 fluorescence intensity (a.u.).

Regarding “GTGGTTGATTTGACCTTTTACATTGTACAGATGGTATTGGCGGAGTCACCTAGTGCAG”, the binding signal was 8480 fluorescence intensity (a.u.).

Take “TGCGGGATGGCTGGTTGGTGTGCGTGTGCTTCGGTGCGTTCGGAGTCACCTAGTGCAG”: the binding signal was 10400 fluorescence intensity (a.u.).

Source of the values: paper PMC7819943, “Rice protein-binding microarrays: a tool to detect cis-acting elements near promoter regions in rice”.
